From PubChem BioAssay
Sampled rows, rich in hits. Any-hit rate of the full collection: about 2.9%.
proKLK7 act: proKLK7 (human) activation, primary screen. P49862. activation, % at 7 µM. purified proKLK7, EDANS-DABCYL substrate fluorescence; 100% is mature enzyme control, 0% vehicle. 370,000 tested, 0.9% active. AID 652039;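 active means activation above the mean of all tested compounds plus 3 SD, computed per campaign excluding outliers beyond control limits, cut at about 13% in these data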
Target sequence (P49862 whole entry, looked up): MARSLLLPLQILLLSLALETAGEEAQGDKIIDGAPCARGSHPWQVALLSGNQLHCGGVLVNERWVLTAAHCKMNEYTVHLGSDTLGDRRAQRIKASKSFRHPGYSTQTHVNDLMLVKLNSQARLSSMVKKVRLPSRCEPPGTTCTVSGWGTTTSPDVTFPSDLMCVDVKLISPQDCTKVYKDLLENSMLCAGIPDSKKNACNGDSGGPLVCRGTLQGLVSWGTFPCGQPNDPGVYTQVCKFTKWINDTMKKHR
GAA850 FXN act: activators of GAA850 frataxin (FXN) promoter. 360,000 tested, 0.56% active. activation, % at 6 µM. AID 540364. HEK293 lucGAA850 FXN promoter luciferase reporter, 24 h; percent of 10 µM SAHA response;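 active means activation above the average of all compounds screened plus 3 SD, cutoff fixed separately per campaign, cut at about 7.5% in these data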
FAS-TE inh: FAS thioesterase (human) inhibition. recombinant FAS-TE, OMFH fluorogenic substrate, fluorescence endpoint. 360,000 tested, 0.67% active. P49327. inhibition, % at 15 µM. AID 602261;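 active means compounds whose normalised, plate-corrected inhibition of enzyme fluorescence in the single-dose primary screen is 50% or more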
SMARCA2 activ: SMARCA2 function activation, primary screen; AID 652017; activation, % at 9.1 µM; MG213 cells, MMTV-luciferase reporter, dexamethasone, overnight; 370,000 tested, 1% active; in the data active means activation above about 7.8%
FAS-TE conf: FAS thioesterase (human) inhibition, confirmation. AID 624325. recombinant FAS-TE, OMFH fluorogenic substrate, fluorescence. shares compounds with FAS-TE inh. 2,300 tested, 45% active. inhibition, % at 15 µM;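 active means compounds inhibiting the enzyme by at least 50% at 15 µM in any one of the replicates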
Numbers stand for hits.

`CC1(C)C([N+](=O)[O-])C(c2ccc(Cl)cc2)NC(c2ccc(Cl)cc2)C1[N+](=O)[O-]` (stereo unspecified) gave proKLK7 act inactive, GAA850 FXN act inactive, FAS-TE inh 65.6, SMARCA2 activ inactive and FAS-TE conf inactive.
Cc1nc2c(c(N3CCOCC3)n1)OCC(=O)N2 was read as proKLK7 act inactive, GAA850 FXN act inactive, FAS-TE inh inactive and SMARCA2 activ inactive.
CC(=O)Nc1ccc(-c2cc(C(=O)O)c3cc4ccccc4cc3n2)cc1 was read as proKLK7 act inactive, GAA850 FXN act inactive, FAS-TE inh inactive and SMARCA2 activ inactive.
For COc1cc(OC)c(OC)cc1/C=N/Nc1nc2ccccc2[nH]1 the results were proKLK7 act inactive, GAA850 FXN act inactive, FAS-TE inh inactive and SMARCA2 activ inactive.
Screening COc1ccc(NS(=O)(=O)c2cc(NC(=O)c3cnc(C)cn3)ccc2N2CCCCC2)cc1 returned proKLK7 act inactive, GAA850 FXN act inactive, FAS-TE inh 55.1, SMARCA2 activ inactive and FAS-TE conf inactive.
For c1ccc(CCNc2nc3ccccc3n3nnnc23)cc1 the results were proKLK7 act inactive, GAA850 FXN act inactive, FAS-TE inh inactive and SMARCA2 activ inactive.
For Cc1nc2ccccn2c1C(=O)/C=C/c1ccc(F)cc1 the results were proKLK7 act inactive, GAA850 FXN act inactive, FAS-TE inh inactive and SMARCA2 activ inactive.
`COc1ccc(-c2csc(NC(=O)COc3ccc(N(C)S(=O)(=O)c4ccc(C)cc4)cc3)n2)cc1` gave proKLK7 act inactive, GAA850 FXN act inactive, FAS-TE inh 53, SMARCA2 activ inactive and FAS-TE conf inactive.
`Cc1onc(-c2ccccc2)c1C(=O)n1nnc2ccccc21` gave proKLK7 act inactive, GAA850 FXN act inactive, FAS-TE inh 52.3, SMARCA2 activ inactive and FAS-TE conf 51.3.
Screening COCCn1c(-c2ccc(Cl)cc2)cnc1SCC(=O)NCc1cccs1 returned proKLK7 act inactive, GAA850 FXN act inactive, FAS-TE inh inactive and SMARCA2 activ inactive.
Screening COc1ccc2c(c1)OC[C@H]1[C@H]2N2C(=O)c3cc(Cl)ccc3NC(=O)[C@@]2(C)[C@H]1c1ccccc1 returned GAA850 FXN act inactive, FAS-TE inh 66.6 and FAS-TE conf inactive.
`O=C(NNC1=Nc2ccccc2SC1)c1cccc([N+](=O)[O-])c1` gave proKLK7 act inactive, GAA850 FXN act inactive, FAS-TE inh inactive and SMARCA2 activ inactive.
Screening COc1ccc(NS(=O)(=O)c2cc(NC(=O)c3ccc(Cl)cc3)ccc2N2CCOCC2)cc1 returned proKLK7 act inactive, GAA850 FXN act inactive, FAS-TE inh 52.9, SMARCA2 activ inactive and FAS-TE conf inactive.
CC(c1ccccc1)n1c(SCC(=O)N2CC(=O)Nc3ccccc32)nc2ccccc2c1=O (stereo unspecified) was read as proKLK7 act inactive, GAA850 FXN act inactive, FAS-TE inh 56.1, SMARCA2 activ inactive and FAS-TE conf inactive.
O=C(CC12CC3CC(CC(C3)C1)C2)NCC(=O)OCc1cc(=O)oc2ccc3ccccc3c12 was read as proKLK7 act inactive, GAA850 FXN act inactive, FAS-TE inh 54.6, SMARCA2 activ inactive and FAS-TE conf inactive.
For CCOc1ccc2nc(SCC(=O)NCc3ccc(S(N)(=O)=O)cc3)sc2c1 the results were proKLK7 act inactive, GAA850 FXN act inactive, FAS-TE inh inactive and SMARCA2 activ inactive.
O=C(CCCC(=O)Nc1cccc(Br)c1)N/N=C/c1cc([N+](=O)[O-])ccc1O was read as proKLK7 act inactive, GAA850 FXN act inactive, FAS-TE inh 54.5, SMARCA2 activ inactive and FAS-TE conf 71.9.
`CCOc1ccc2oc(C(=O)Nc3ccc(C)cn3)c(C)c2c1` gave proKLK7 act inactive, GAA850 FXN act inactive, FAS-TE inh inactive and SMARCA2 activ inactive.
Screening Cc1[nH]c(=O)c(C#N)c(C)c1CCC(=O)Nc1cc(S(C)(=O)=O)ccc1Cl returned proKLK7 act inactive, GAA850 FXN act inactive, FAS-TE inh inactive and SMARCA2 activ inactive.
`COc1ccccc1-n1c(C)cc(SC)c(C(C)=O)c1=S` gave proKLK7 act inactive, GAA850 FXN act inactive, FAS-TE inh inactive and SMARCA2 activ inactive.
Cc1ccc2nc(NC(=O)c3ccc(Br)o3)sc2c1 was read as proKLK7 act inactive, GAA850 FXN act inactive, FAS-TE inh inactive and SMARCA2 activ inactive.
`O=C(CC1C[C@H](C(=O)N2CCOCC2)[C@@]2(CCC3CCCC3)c3[nH]c4ccccc4c3CCN2C1=O)NCc1ccco1` (stereo partly specified) gave proKLK7 act inactive, GAA850 FXN act inactive, FAS-TE inh 84.2, SMARCA2 activ inactive and FAS-TE conf 91.6.
